Data from PubChem BioAssay (Tox21).
Where “and” joins values, the source holds several entries; their conditions need not be identical. Identical values can stand only once. Records with an inconclusive call do not appear. Where a structure was tested more than once in an assay, its records may differ in their call. Calls of active or inactive are those of the source. Unless noted, calls follow the shape of the dose curve; as a rule, active = well fitted curve in the direction sought with a large enough effect in the repeat runs; inconclusive = weak or mixed curves; inactive = no such curve, though single readings can be large; an effect the other way counts as inactive or inconclusive.

Experiments:
[1] = target: Acetylcholinesterase (Homo sapiens) (UniProt P22303); test: Acetylcholinesterase (AChE) small molecule antagonists: colormetric cell-based qHTS assay (AID 1347395; calls by dose curve; also: nearly all actives have a fitted effect of over 30% in size)
Chain of Acetylcholinesterase (Homo sapiens) (P22303 whole entry, looked up): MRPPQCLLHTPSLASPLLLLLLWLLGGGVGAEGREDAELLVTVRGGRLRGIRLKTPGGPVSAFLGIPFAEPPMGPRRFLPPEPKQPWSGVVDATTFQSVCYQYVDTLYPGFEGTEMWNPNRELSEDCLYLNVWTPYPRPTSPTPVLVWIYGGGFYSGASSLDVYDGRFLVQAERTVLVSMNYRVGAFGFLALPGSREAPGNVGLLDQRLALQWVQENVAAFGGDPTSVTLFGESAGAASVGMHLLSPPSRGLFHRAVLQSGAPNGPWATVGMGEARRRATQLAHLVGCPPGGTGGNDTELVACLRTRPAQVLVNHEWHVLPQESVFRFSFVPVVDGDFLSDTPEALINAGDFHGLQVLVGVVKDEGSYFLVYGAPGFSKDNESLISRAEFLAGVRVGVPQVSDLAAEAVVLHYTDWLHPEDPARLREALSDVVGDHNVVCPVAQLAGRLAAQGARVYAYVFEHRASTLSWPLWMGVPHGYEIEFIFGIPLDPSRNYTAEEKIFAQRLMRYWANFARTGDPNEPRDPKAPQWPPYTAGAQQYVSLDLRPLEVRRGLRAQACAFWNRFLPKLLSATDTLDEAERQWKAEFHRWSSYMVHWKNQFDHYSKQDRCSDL
Summary of the method: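 AChE inhibition read colorimetrically via DTNB–thiocholine in SH-SY5Y cells. Compound 30 min, substrate 90 min, both 37 C.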

[2] = target: Acetylcholinesterase (Homo sapiens) (UniProt P22303); test: Acetylcholinesterase (AChE) small molecule antagonists: enzyme-based qHTS assay (AID 1347397; calls by dose curve; also: nearly all actives have a fitted effect of over 55% in size); details: Potency: AChE enzyme activity inhibition
Summary of the method: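 Enzyme inhibition was scored from DTNB-detected thiocholine formed by recombinant human AChE acting on acetylthiocholine. The 30 min compound preincubation and 10 min substrate reaction were both run at room temperature, with DMSO as vehicle control.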

[3] = target: Acetylcholinesterase (Homo sapiens) (UniProt P22303); test: Acetylcholinesterase (AChE) small molecule antagonists: fluorescence cell-based qHTS assay (AID 1347398; calls by dose curve; also: nearly all actives have a fitted effect of over 50% in size); details: Potency: AChE activity
Summary of the method: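 Endogenous acetylcholinesterase of SH-SY5Y neuroblastoma cells is measured in situ. After overnight attachment and 30 min compound exposure, cells receive acetylthiocholine and Thiolite Green; fluorescence is read after 40 min at room temperature.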

[4] = target: Acetylcholinesterase (Homo sapiens) (UniProt P22303); test: Acetylcholinesterase (AChE) small molecule antagonists: enzyme-based qHTS assay with human liver microsomes (AID 1347399; calls by dose curve; also: nearly all actives have a fitted effect of over 60% in size); details: Potency: qHTS inhibition
Summary of the method: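 Recombinant human AChE (50 mU/mL in the enzyme mix) and human liver microsomes (0.25 mg/mL final) were preincubated with compound and NADPH (0.25 mg/mL final) for 30 min at 37 C. Acetylthiocholine/DTNB was then added; thiocholine was read colorimetrically after 10 min at room temperature.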

[5] = target: Cytochrome P450 2D6 (Homo sapiens) (UniProt P10635); test: Cytochrome P450 Family 2 Subfamily D Member 6 (CYP2D6) small molecule antagonists: luciferase reporter qHTS assay (AID 1671196); also: nearly all actives have a fitted effect of over 50% in size; also: potency is read from the fitted curve at half-maximal effect; as to activity change, negative = inhibition: series mostly up to about 120 µM
Chain of Cytochrome P450 2D6 (Homo sapiens) (P10635 whole entry, looked up): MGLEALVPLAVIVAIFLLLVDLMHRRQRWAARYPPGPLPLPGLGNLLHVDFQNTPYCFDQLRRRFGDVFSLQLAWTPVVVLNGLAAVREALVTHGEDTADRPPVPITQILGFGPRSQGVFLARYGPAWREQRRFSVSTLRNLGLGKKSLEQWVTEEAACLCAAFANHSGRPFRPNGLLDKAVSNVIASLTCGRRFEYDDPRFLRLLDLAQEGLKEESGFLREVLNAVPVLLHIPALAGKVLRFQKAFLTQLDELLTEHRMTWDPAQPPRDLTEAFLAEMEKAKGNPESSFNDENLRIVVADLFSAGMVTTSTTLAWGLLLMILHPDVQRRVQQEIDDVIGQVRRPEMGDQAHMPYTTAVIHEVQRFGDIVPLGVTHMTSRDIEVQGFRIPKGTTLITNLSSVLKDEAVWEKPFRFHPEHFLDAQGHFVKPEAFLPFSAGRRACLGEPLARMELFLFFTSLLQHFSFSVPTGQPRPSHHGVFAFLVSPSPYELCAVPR
Summary of the method: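 P450-Glo format: CYP2D6 converts a proluciferin substrate to luciferin in an NADPH-driven reaction lasting 1 h at room temperature. Light output, proportional to CYP2D6 activity, reflects interference by test chemicals.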

[6] = target: Cytochrome P450 2C19 (Homo sapiens) (UniProt P33261); test: Cytochrome P450 Family 2 Subfamily C Member 19 (CYP2C19) small molecule antagonists: luciferase reporter qHTS assay (AID 1671197); also: nearly all actives have a fitted effect of over 65% in size; also: potency is read from the fitted curve at half-maximal effect; as to activity change, negative = inhibition: series mostly up to about 120 µM
Chain of Cytochrome P450 2C19 (Homo sapiens) (P33261 whole entry, looked up): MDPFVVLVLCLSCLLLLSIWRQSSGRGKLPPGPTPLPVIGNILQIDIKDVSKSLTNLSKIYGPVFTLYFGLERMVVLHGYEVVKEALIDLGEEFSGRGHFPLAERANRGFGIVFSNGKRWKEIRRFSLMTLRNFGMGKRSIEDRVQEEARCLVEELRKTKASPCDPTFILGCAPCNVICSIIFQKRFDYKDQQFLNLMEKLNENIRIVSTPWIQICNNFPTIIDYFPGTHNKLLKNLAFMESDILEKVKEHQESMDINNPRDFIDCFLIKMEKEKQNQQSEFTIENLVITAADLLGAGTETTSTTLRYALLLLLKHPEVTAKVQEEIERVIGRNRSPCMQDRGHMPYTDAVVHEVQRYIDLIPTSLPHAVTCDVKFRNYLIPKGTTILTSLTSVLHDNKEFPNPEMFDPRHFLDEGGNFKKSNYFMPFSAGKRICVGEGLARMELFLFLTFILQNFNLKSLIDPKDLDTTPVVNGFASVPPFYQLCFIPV
Summary of the method: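 Compounds were tested on CYP2C19 activity via proluciferin conversion to luciferin. The 37C, 1 h reaction followed NADPH addition; detection reagent stopped it.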

[7] = target: Cytochrome P450 2C9 (Homo sapiens) (UniProt P11712); test: Cytochrome P450 Family 2 Subfamily C Member 9 (CYP2C9) small molecule antagonists: luciferase reporter qHTS assay (AID 1671198); also: nearly all actives have a fitted effect of over 50% in size; also: potency is read from the fitted curve at half-maximal effect; as to activity change, negative = inhibition: series mostly up to about 120 µM
Chain of Cytochrome P450 2C9 (Homo sapiens) (P11712 whole entry, looked up): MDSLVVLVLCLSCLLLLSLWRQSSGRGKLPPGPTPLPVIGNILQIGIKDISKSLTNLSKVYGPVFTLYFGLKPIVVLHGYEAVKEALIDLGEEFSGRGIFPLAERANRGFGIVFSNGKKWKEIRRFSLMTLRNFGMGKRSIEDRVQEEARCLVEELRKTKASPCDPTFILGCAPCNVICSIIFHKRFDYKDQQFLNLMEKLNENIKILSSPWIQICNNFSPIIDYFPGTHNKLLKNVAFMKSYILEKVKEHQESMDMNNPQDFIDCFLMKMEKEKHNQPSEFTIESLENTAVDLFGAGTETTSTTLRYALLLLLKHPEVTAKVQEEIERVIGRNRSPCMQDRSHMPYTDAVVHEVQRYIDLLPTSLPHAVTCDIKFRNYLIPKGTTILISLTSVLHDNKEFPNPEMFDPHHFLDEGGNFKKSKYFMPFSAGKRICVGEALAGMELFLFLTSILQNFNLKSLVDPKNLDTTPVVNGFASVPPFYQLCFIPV
Summary of the method: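 P450-Glo proluciferin substrate with CYP2C9 enzyme; 10 min RT preincubation, then NADPH regeneration 1 h at 37C; luciferin detection reagent 20 min RT, luminescence in relative luminescence units.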

[8] = target: Voltage-gated inwardly rectifying potassium channel KCNH2 (Homo sapiens) (UniProt Q12809); test: Human Ether-a-go-go-Related Gene (hERG) channel small molecule antagonists: fluorescence cell-based qHTS assay (AID 1671200); also: nearly all actives have a fitted effect of over 50% in size; also: potency is read from the fitted curve at half-maximal effect;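 as to activity change, negative = inhibition: hERG-expressing U2OS cells given a thallium stimulus after FluxOR II dye loading; series mostly up to about 77 µM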
Chain of Voltage-gated inwardly rectifying potassium channel KCNH2 (Homo sapiens) (Q12809 whole entry, looked up): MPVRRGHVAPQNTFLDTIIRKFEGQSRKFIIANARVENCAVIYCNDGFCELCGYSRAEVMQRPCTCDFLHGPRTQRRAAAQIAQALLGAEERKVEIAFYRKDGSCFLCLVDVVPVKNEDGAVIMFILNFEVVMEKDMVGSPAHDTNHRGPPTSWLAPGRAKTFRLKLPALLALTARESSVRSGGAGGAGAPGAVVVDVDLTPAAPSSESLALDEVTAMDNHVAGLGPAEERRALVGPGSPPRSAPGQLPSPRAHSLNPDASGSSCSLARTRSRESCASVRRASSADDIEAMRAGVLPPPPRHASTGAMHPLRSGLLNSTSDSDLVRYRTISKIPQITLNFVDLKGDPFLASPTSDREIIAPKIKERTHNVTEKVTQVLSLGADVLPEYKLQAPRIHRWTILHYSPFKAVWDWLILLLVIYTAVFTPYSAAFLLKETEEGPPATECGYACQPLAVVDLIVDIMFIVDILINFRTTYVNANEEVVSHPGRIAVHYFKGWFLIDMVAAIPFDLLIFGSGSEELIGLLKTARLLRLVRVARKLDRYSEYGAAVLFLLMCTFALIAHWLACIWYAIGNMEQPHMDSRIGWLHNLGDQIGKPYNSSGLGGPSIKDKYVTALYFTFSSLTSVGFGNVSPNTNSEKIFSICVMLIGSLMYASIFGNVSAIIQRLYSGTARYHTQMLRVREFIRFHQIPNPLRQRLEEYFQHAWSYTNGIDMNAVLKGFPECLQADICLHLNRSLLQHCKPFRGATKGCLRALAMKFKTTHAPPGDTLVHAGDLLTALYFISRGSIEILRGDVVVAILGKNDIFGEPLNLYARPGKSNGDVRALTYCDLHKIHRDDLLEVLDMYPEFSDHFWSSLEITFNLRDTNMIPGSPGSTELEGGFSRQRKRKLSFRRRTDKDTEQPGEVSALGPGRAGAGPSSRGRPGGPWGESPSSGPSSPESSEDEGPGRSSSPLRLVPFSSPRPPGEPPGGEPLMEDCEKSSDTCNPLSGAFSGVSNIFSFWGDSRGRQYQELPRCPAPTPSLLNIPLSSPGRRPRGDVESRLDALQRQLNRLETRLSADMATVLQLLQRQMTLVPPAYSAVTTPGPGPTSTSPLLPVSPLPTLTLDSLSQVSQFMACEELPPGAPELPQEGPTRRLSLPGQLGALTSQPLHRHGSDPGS
Summary of the method: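 Kinetic two-minute fluorescence traces, sampled at 1 s, were collected following thallium stimulus of U2OS cells (1000 per well) that had been cultured overnight at 37 C and loaded with FluxOR II.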

[9] = target: Cytochrome P450 3A4 (Homo sapiens) (UniProt P08684); test: Cytochrome P450 Family 3 Subfamily A Member 4 (CYP3A4) small molecule antagonists: luciferase reporter qHTS assay (AID 1671201); also: nearly all actives have a fitted effect of over 50% in size; also: potency is read from the fitted curve at half-maximal effect; as to activity change, negative = inhibition: series mostly up to about 120 µM
Chain of Cytochrome P450 3A4 (Homo sapiens) (P08684 whole entry, looked up): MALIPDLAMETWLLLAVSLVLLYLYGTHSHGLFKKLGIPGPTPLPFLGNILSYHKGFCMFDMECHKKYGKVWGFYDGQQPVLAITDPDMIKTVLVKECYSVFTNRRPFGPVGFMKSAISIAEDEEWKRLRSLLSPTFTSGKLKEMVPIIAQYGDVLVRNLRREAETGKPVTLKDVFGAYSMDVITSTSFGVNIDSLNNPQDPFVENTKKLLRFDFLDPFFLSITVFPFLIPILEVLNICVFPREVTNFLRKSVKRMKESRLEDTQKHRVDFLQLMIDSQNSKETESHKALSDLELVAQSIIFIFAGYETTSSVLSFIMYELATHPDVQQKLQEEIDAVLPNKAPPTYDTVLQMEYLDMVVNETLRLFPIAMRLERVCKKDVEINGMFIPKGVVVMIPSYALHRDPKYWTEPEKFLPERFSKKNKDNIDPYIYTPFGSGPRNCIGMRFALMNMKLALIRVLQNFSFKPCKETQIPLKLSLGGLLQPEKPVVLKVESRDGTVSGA
Summary of the method: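 Proluciferin-to-luciferin conversion by CYP3A4, NADPH-regenerated, 1 h RT; luminescence read as RLU. Ketoconazole as control.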

[10] = target: Cytochrome P450 1A2 (Homo sapiens) (UniProt P05177); test: Cytochrome P450 Family 1 Subfamily A Member 2 (CYP1A2) small molecule antagonists: luciferase reporter qHTS assay (AID 1671199); also: nearly all actives have a fitted effect of over 50% in size; also: potency is read from the fitted curve at half-maximal effect; as to activity change, negative = inhibition: series mostly up to about 120 µM
Chain of Cytochrome P450 1A2 (Homo sapiens) (P05177 whole entry, looked up): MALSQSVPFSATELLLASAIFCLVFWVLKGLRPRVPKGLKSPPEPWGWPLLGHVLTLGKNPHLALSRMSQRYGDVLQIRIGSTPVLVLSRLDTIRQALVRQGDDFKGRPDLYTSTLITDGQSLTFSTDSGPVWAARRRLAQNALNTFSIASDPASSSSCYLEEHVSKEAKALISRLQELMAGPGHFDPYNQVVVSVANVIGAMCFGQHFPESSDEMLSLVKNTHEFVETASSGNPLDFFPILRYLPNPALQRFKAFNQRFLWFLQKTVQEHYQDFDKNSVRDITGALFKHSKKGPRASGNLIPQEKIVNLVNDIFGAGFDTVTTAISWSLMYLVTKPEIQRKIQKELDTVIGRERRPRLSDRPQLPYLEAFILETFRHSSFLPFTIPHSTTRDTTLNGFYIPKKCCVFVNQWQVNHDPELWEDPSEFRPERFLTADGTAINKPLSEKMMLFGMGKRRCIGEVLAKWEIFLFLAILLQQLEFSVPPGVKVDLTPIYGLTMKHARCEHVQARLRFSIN
Summary of the method: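 Inhibition of CYP1A2 conversion of proluciferin to luciferin, detected by luminescence. Reaction run 1 h at room temperature with NADPH regeneration after brief compound preincubation.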
% is scaled to controls: 0 for no effect and ±100 for the full control effect.

CCO[C@H]1O[C@@H]2OC3(C)CC[C@H]4[C@H](C)CC[C@@H]([C@H]1C)[C@@]24OO3
inactive: Potency [1] | Potency [2] | Potency [3] | Potency [4] | Potency [5] | Potency [8]
active: Potency [6] 21.9 µM | Potency [7] 11 µM

C=CC(=O)OCCCCO
inactive: Potency [1] | Potency [2] | Potency [3] | Potency [4] | Potency [5] | Potency [6] | Potency [7] | Potency [8] | Potency [9]

CCCN(CC1CC1)c1c([N+](=O)[O-])cc(C(F)(F)F)cc1[N+](=O)[O-]
active: Potency [6] 20 µM | Potency [7] 31.7 µM
inactive: Potency [1] | Potency [2] | Potency [3] | Potency [4] | Potency [5] | Potency [8]

CCN(C)N=O
inactive: Potency [1] | Potency [2] | Potency [3] | Potency [4] | Potency [5] | Potency [6] | Potency [7] | Potency [8] | Potency [9]

C=CCC1([C@H](C)CCC)C(=O)NC(=O)NC1=O
active: Potency [9] 31.4 µM
inactive: Potency [1] | Potency [2] | Potency [3] | Potency [4] | Potency [5] | Potency [6] | Potency [10] | Potency [8]

NCC(CC(=O)O)c1ccc(Cl)cc1 (configuration not stated)
inactive: activity, negative = inhibition [1] 4.84% [at 0.435 µM] | activity change, negative = inhibition [2] 1.42% [at 0.435 µM] | activity change, negative = inhibition [3] 5.21% [at 0.439 µM] | activity change, negative = inhibition [4] -0.275% [at 0.435 µM] | activity change, negative = inhibition [5] -6.8% [at 0.435 µM] | activity change, negative = inhibition [6] -14.5% [at 0.435 µM] | activity change, negative = inhibition [7] 1.42% [at 0.435 µM] | activity change, negative = inhibition [10] 12.7% [at 0.435 µM] | activity change, negative = inhibition [8] -9.45% [at 0.29 µM] | activity change, negative = inhibition [9] 4.59% [at 0.435 µM]

CCC(Cl)CCl (configuration not stated)
inactive: Potency [1] | Potency [2] | Potency [3] | Potency [4] | Potency [5] | Potency [6] | Potency [7] | Potency [10] | Potency [8] | Potency [9]

Clc1ccc(C(OCCN2CCCCC2)c2ccccc2)cc1 (configuration not stated)
active: Potency [5] 0.174 µM | Potency [6] 24.5 µM | Potency [8] 0.601 µM
inactive: Potency [1] | Potency [2] | Potency [3] | Potency [4] | Potency [7]

CCOC(=O)CBr
active: Potency [5] 40.1 µM | Potency [6] 40.1 µM | Potency [10] 63.6 µM
inactive: Potency [1] | Potency [2] | Potency [3] | Potency [4] | Potency [8] | Potency [9]

BrCCCCBr
inactive: Potency [1] | Potency [2] | Potency [3] | Potency [4] | Potency [5] | Potency [6] | Potency [7] | Potency [8] | Potency [9]

Cc1ccc(-c2c(Cl)nc(C#N)n2S(=O)(=O)N(C)C)cc1
active: Potency [6] 79.6 µM | Potency [7] 11.2 µM | Potency [10] 22.4 µM
inactive: Potency [1] | Potency [2] | Potency [3] | Potency [4] | Potency [5] | Potency [8] | Potency [9]

CCCCOC(=O)c1ccccc1C(=O)OCc1ccccc1
inactive and 71 µM (active): Potency [5]
inactive: Potency [1] | Potency [2] | Potency [3] | Potency [4] | Potency [9]
active: Potency [6] 1.78 µM and 1.12 µM | Potency [7] 8.92 µM and 10 µM | Potency [10] 15.9 µM and 12.7 µM

Clc1cc(Cl)c(Cl)c(Cl)c1
inactive: Potency [1] | Potency [2] | Potency [3] | Potency [4] | Potency [5] | Potency [6] | Potency [7] | Potency [8] | Potency [9]

Cc1ccc2ccccc2c1
inactive: Potency [1] | Potency [2] | Potency [3] | Potency [4] | Potency [5] | Potency [6] | Potency [7] | Potency [8] | Potency [9]

CC(=O)[C@H]1CC[C@H]2[C@@H]3CC[C@H]4C[C@](C)(O)CC[C@]4(C)[C@H]3CC[C@]12C
inactive: Potency [1] | Potency [2] | Potency [3] | Potency [4] | Potency [5] | Potency [6] | Potency [7] | Potency [8] | Potency [9]

COCC(C)N(C(=O)CCl)c1c(C)csc1C (configuration not stated)
inactive: Potency [1] | Potency [2] | Potency [3] | Potency [4] | Potency [5] | Potency [8] | Potency [9]
active: Potency [6] 6.33 µM | Potency [7] 7.96 µM

NC(=O)C(Cl)(Cl)Cl
inactive: Potency [1] | Potency [2] | Potency [3] | Potency [4] | Potency [5] | Potency [6] | Potency [7] | Potency [8] | Potency [9]

O=C(CBr)Nc1ccc(Cl)cc1C(=O)c1ccccc1F
inactive: Potency [1] | Potency [2] | Potency [3] | Potency [4] | Potency [5] | Potency [8] | Potency [9]
active: Potency [6] 1.95 µM | Potency [10] 13.8 µM

O=C(NCc1cccnc1)Nc1ccc([N+](=O)[O-])cc1
active: Potency [5] 35.6 µM | Potency [6] 2 µM | Potency [7] 5.03 µM | Potency [10] 17.8 µM | Potency [9] 0.796 µM
inactive: Potency [1] | Potency [2] | Potency [3] | Potency [4] | Potency [8]

CCc1ccc(C(=O)NN(C(=O)c2cc(C)cc(C)c2)C(C)(C)C)cc1
active: Potency [6] 5.03 µM | Potency [7] 11.2 µM | Potency [9] 5.03 µM
inactive: Potency [1] | Potency [2] | Potency [3] | Potency [4] | Potency [5] | Potency [10] | Potency [8]

CCCCC(O)(Cn1cncn1)c1ccc(Cl)cc1Cl (configuration not stated)
active: Potency [5] 31.7 µM | Potency [6] 0.252 µM | Potency [7] 0.71 µM | Potency [10] 35.6 µM | Potency [9] 0.126 µM
inactive: Potency [1] | Potency [2] | Potency [3] | Potency [4] | Potency [8]

c1ccoc1
inactive: Potency [1] | Potency [2] | Potency [3] | Potency [4] | Potency [5] | Potency [6] | Potency [7] | Potency [10] | Potency [8] | Potency [9]
